This note sets out measurements from ChEMBL document CHEMBL1961873, “Compounds: GSK PKIS; Assays: Nanosyn kinase panel” (2012).

Molecules are shown by their SMILES. Where “and” joins values, the source holds several entries; their conditions need not be identical. Identical values can stand only once.
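Further: values are mean percent inhibition of FGFR4.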

The target of the test is Fibroblast growth factor receptor 4 (Homo sapiens) (UniProt P22455). The settings on record: at 0.1 µM.
Chain of Fibroblast growth factor receptor 4 (Homo sapiens) (P22455 22-802 limits assumed): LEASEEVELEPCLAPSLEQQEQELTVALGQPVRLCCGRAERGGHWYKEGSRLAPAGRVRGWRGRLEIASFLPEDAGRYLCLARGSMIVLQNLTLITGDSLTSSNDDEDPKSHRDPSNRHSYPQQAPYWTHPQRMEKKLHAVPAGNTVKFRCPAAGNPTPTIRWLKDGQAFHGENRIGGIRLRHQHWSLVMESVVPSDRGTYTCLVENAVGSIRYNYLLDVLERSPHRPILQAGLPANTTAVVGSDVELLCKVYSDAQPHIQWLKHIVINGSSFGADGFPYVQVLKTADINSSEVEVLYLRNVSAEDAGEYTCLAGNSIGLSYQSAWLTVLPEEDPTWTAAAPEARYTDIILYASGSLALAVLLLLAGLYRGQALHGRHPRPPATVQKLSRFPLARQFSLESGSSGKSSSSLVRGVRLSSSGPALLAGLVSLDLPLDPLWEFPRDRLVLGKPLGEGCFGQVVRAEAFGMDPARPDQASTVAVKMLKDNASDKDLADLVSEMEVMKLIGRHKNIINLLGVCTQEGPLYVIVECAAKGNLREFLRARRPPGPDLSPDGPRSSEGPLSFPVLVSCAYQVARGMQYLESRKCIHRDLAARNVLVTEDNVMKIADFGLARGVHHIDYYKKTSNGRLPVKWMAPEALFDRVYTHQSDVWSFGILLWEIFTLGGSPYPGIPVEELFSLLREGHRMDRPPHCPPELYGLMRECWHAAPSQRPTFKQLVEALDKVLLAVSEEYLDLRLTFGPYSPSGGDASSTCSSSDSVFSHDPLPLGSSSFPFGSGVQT
Turning to `NS(=O)(=O)c1ccc(N/N=C2\C(=O)Nc3ccc(C(=O)NCc4ccncc4)cc32)cc1`, the inhibition was -2.09%.

Consider `Nc1nccc(-c2c(-c3ccc(F)cc3)ncn2C2CCNCC2)n1`, for which the inhibition is -0.08% and 3.95%.

Take `CCOc1ccc2c(-c3ccnc(Nc4cc(OC)cc(C(F)(F)F)c4)n3)cnn2n1`: the inhibition was 0.25%.

Take `CS(=O)(=O)CCNCc1ccc(-c2ccc3ncnc(Nc4ccc(OCc5cccc(C(F)(F)F)c5)cc4)c3c2)o1`: the inhibition turned out to be 4.16%.

Turning to `Fc1ccc(Nc2nccc(-c3c(-c4ccc(C(F)(F)F)cc4)nn4ncccc34)n2)cc1F`, the inhibition was -0.65%.

On to `COc1cccc(-n2ncc3c(N/N=C/c4ccc(C(=O)NCCN(C)C)cc4)ncnc32)c1`, for which the inhibition came out at 0.01%.

Turning to `CCn1c(-c2nonc2N)nc2cncc(C(=O)NCCNC)c21`, the inhibition amounted to 0.72%.

Regarding `COc1cc(Nc2ncc(-c3ccccc3)o2)cc(OC)c1`, the inhibition was -1.24%.

Consider `O=C1Nc2ccccc2/C1=C1\CCc2cc(O)ccc21`, for which the inhibition was -1.94%.

Consider `CS(=O)(=O)CCNCc1ccc(-c2ccc3ncnc(Nc4ccc(OCc5ccccc5)cc4)c3c2)o1`, for which the inhibition was found to be 1.63%.

As to `FC(F)(F)CNc1nccc(-c2cnn3ncccc23)n1`, the inhibition worked out at 1.62%.

As to `Cc1c2ccc(N(C)c3ccnc(Nc4cccc(S(N)(=O)=O)c4)n3)cc2nn1C`, the inhibition worked out at 2.26%.

On to `CN1CCC(n2cnc(-c3ccc(F)cc3)c2-c2ccnc(NCCO)n2)CC1`, for which the inhibition is -1.01%.

For the compound `NS(=O)(=O)c1cccc(N/C=C2\C(=O)Nc3ccccc32)c1`, the inhibition is -4.72%.

In the case of `CNC(=O)c1ncccc1Nc1nc(Nc2cc3c(cc2OC)CCCN3C(=O)CN(C)C)nc2[nH]ccc12`, the inhibition amounted to 2.18%.

In the case of `COc1c(C(N)=O)cc(-c2ccc(Cl)cc2)cc1-c1ccc(S(N)(=O)=O)cc1`, the inhibition came out at 4.18%.

With `COc1ccccc1-c1cc(/C=C2\C(=O)Nc3ncc(Br)cc32)cc(Br)c1O`, the inhibition is -0.86%.

Regarding `COc1cc2c(cc1Nc1nc(Nc3cccc(F)c3C(N)=O)c3cc[nH]c3n1)N(C(=O)CN1CCN(C(C)C)CC1)CC2`, the inhibition turned out to be 1.09%.

Regarding `COc1ccc(-c2nn3ncccc3c2-c2ccnc(Nc3ccc(F)c(F)c3)n2)cc1`, the inhibition was found to be 1.42%.

With `Cc1cc(O)cc(C)c1/C=C/c1cncc(C(N)=O)c1`, the inhibition is -4.55%.

With `Cc1nnc(-c2cccc(-c3ccc(C(=O)NCC4CC4)cc3)c2)o1`, the inhibition was -0.29%.

In the case of `O=C(O[C@H]1CN[C@H](C#Cc2cc3ncnc(Nc4ccc5c(cnn5Cc5ccccc5)c4)c3s2)C1)N1CCOCC1`, the inhibition is 0.54%.

For the compound `CC(C)c1ccc(-c2cc(-c3c[nH]nc3-c3ccccn3)ccn2)cc1`, the inhibition was 0.39%.

Consider `COC(=O)Nc1nc2ccc(Oc3ccc(NC(=O)Nc4cc(C(F)(F)F)ccc4F)cc3)cc2s1`, for which the inhibition is 0.42%.

`CC1=C(C(=O)Nc2ccc3[nH]ncc3c2)C(c2ccc(F)cc2)N=C(c2ccc(C(F)(F)F)nc2)N1` (stereo unspecified): the inhibition was found to be 0.81%.

In the case of `Cc1cc(O)cc(C)c1/C=C/c1cncc(C(=O)OC(C)(C)C)c1`, the inhibition is 1.4%.

For `COC(=O)Nc1nc2cc(Oc3ccc(NC(=O)Nc4ccccc4)cc3)ccc2[nH]1`, the inhibition was found to be 0.83%.

For `CC1(C)CC(n2cnc(-c3ccc(F)cc3)c2-c2ccnc(N)n2)CC(C)(C)N1`, the inhibition was -1.33%.

Consider `COc1cc(N2CCN(C(C)C)CC2)ccc1Nc1nc(Nc2cccc3ncccc23)c2cc[nH]c2n1`, for which the inhibition was 0.6%.

With `c1ccc(-c2n[nH]cc2-c2ccnc(-c3ccc(OCCn4ccnc4)cc3)c2)nc1`, the inhibition worked out at 1.45%.

As for `Nc1ncnc2occ(-c3ccc(NC(=O)Nc4cc(C(F)(F)F)ccc4F)cc3)c12`, the inhibition was 2.49% and 0.65%.

The term inhibition denotes the change of the read-out against control, counted positive when it falls.
